# Compounds without any hit were thinned out: in the full panel of roughly 83,000, 20% have a hit.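 For each line, cells grew in 96-well plates with the test compound present at a single concentration for 48 hours.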 A number with no mark means an inactive call. The source made the active and inactive calls.
# System: SK-MEL-2 melanoma
# Assay: NCI-60 one-dose screen, 48 h (100 = growth as untreated, 0 = no growth, -100 = all killed)
# Details: 10 µM unless noted
# Procedure: Growth inhibition of the SK-MEL-2 human tumor cell line is measured as a screen for anti-cancer activity. Cells are grown in 96 well plates and exposed to the test compound for 48 hours. Compounds are tested at a single concentration, which is 10^-5 M for most compounds. The reported endpoint is percent growth (GI% or GIPRCNT), where numbers from 0 - 100% represent growth inhibition, and numbers from -100% - 0 represent cell death. For example, a value of 40 represents 60% growth inhibition. A value of 0 means no net growth occurred over the course of the experiment. A value of -40 indicates 40% of cells at the beginning of the experiment died by the end of the experiment. A value of -100 means all cells are dead at the end of the experiment.
# NCI-60 Human Tumor Cell Lines Screen was performed using the standard one-dose NCI protocol, which is described in more detail at https://dtp.cancer.gov/discovery_development/nci-60/default.htm.
# Compounds with GIPRCNT values below 10 were considered active. Activity score was based on GIPRCNT using the following formula: […]
# Score is 0 for GIPRCNT values of 100 or above, 50 for GIPRCNT values of 0, and 100 for GIPRCNT values of -100.
row,Compound,growth
1,COc1ccc(-c2ccc3c4c(cccc24)C(=O)N(N2C(=O)c4cccc5cccc(c45)C2=O)C3=O)cc1,111%
2,CC1(C)CC[C@]2(C(=O)O)CC[C@]3(C)C(=CCC4[C@@]5(C)C[C@@H](O)[C@@H]6OC(c7cccc([N+](=O)[O-])c7)OC[C@@]6(C)C5CC[C@]43C)C2C1 (stereo not given in full),88.5%
3,Cc1ccc(-c2cc(-c3ccc(N(C)C)cc3)n3c(n2)nc2ccccc23)cc1,16%
4,Clc1ccc(-c2csc(N/N=C/c3nc4ccccc4n3C3CC3)n2)cc1,106%
5,Cc1cc(O)c(=O)cc2c1C[C@H]1CC(C)(C)/C=C/C[C@]3(C)Oc4cc(=O)c(O)cc(C)c4C[C@H]3C[C@H](O)[C@@]1(C)O2,-27.1% (active)
6,C=C(C)C(=O)O[C@H]1C[C@@]2(C)OC(=CC2=O)[C@H](C)[C@H](O)[C@H]2OC(=O)C(=C)[C@@H]21,43.1%
7,Oc1ccc(CSc2nnc(-c3cnccn3)o2)c2cccnc12,-2.52% (active)
8,COc1cc(/C=N/Nc2ccnc3cc(Cl)ccc23)cc(OC)c1O,119%
9,NC(=O)N1N=C(c2cc3ccccc3oc2=O)CC1c1cn(-c2ccccc2)nc1-c1ccc(Cl)cc1 (stereo not given),71.8%
10,O=C(CN1CCN(c2cc(=O)n(-c3ccccc3)c3ccccc23)CC1)Nc1ccc([N+](=O)[O-])cc1,101%
11,COc1ccccc1N1CCN(C2=NN=C(c3cccc(Cl)c3)c3ccccc3C2)CC1,0.738% (active)
12,COc1cc(/C=N/n2cnc3oc(-c4ccccc4)cc3c2=N)cc(CN2CCCCC2)c1O,-38.5% (active)
13,COc1ccc(Oc2ccc(C3CC(c4cc(OC)c(OC)c(OC)c4)=NN3C(C)=O)cc2)cc1 (stereo not given),49%
14,Oc1ccc(CSc2nnc(-c3ccccc3)o2)c2cccnc12,35.4%
15,N#C/C(=C\c1ccc2ccccc2c1)C(=O)Nc1sc2c(c1C#N)CCC2,100%
16,CCN(CC)CCN1C(=O)c2c(c3c4cccnc4[nH]c3c3ccc4ccccc4c23)C1=O,107%
17,c1ccc(-c2n(Cc3ccc4ccccc4c3)c3c4ccccc4c4ccccc4c3[n+]2Cc2ccc3ccccc3c2)cc1,-68.3% (active)
18,NS(=O)(=O)c1ccc(Nc2nc(N/N=C/c3ccc(C(F)(F)F)cc3)nc(Nc3ccccc3)n2)cc1,28.7%
19,Cc1ccc(NC(=O)c2cccc(CN3CCN(C)CC3)c2)cc1Oc1ccc(-c2[nH]nc3ncnc(N)c23)cc1,73.8%
20,CCOC(=O)C1=C(C)N=C2Sc3ccccc3N2C1c1ccccc1 (stereo not given),89.7%

row,Compound,growth
1,CCOC(=O)Nc1ccc(-c2nc(-c3cccc(O)c3)c(-c3ccnc(Br)c3)[nH]2)cc1,34.4%
2,COc1ccc(S(=O)(=O)n2cc(C=O)c3ccccc32)c(OC)c1,96.1%
3,COc1cc(/C=N/n2cnc3oc(-c4ccccc4)cc3c2=N)cc(CN2CCN(C)CC2)c1O,113%
4,CCN1C(=O)N(CC)C2SC(N/N=C/c3ccc(F)cc3)=NC21 (stereo not given),17.2%
5,Oc1ccc(CSc2nnc(-c3ccncc3)o2)c2cccnc12,8.88% (active)
6,CCN(CC)c1ccc2cc(C(=O)NCCOCCOCCOCCn3cc(CCC(=O)Nc4ccc(C(=O)c5ccc(NC(=O)OC(C)(C)C)cc5)cc4)nn3)c(=O)oc2c1,67.6%
7,O=S(=O)(NCCCNc1nccc(-n2cnc3ccccc32)n1)c1ccc(F)cc1,85.8%
8,C/C=C/C=C1\C[C@H]2CO[C@H](O2)C1=O,100%
9,NNC(=O)c1sc2nc(-c3cnccn3)cc(-c3cccs3)c2c1N,102%
10,CCN(CC)CCN1C(=O)c2c(c3c4cc(Br)ccc4[nH]c3c3ccc4ccccc4c23)C1=O,116%
11,COc1ccccc1/C=C/C(=O)c1nnn(-c2ccc(C(=O)O)cc2)c1C,98.6%
12,O=C(/C=C1\C=CN(CCCCF)c2ccccc21)n1ccc2ccccc21,103%
13,CC(=O)Nc1nc2c(s1)C1=CC[C@H]3[C@@H]4CC[C@H](C(C)=O)[C@@]4(C)CC[C@@H]3[C@@]1(C)CC2,56.2%
14,CCOC(=O)c1c(NC(=O)c2cccc(C(F)(F)F)c2)sc2c(CN3CCN(C)CC3)c(O)ccc12,94.7%
15,CCN1C(=O)N(CC)C2SC(N/N=C/C=C/c3ccccc3OC)=NC21 (stereo not given),51.5%
16,N#Cc1c(-c2cccs2)cc(-c2cnccn2)nc1SCC(=O)NNC(=S)Nc1ccc(F)cc1,123%
17,CC1(C)CC[C@]2(C(=O)N3CCCN(CC#N)CC3)CC[C@]3(C)C(=CC[C@@H]4[C@@]5(C)CC[C@H](O)C(C)(C)[C@@H]5CC[C@]43C)[C@H]2C1,76.8%
18,CN1CCN(c2ccc3c(c2)nc(NNC(=O)c2ccncn2)c2cccn23)CC1,31.5%
19,COc1ccc(CN2C(=O)/C(=C/c3nc(CO)cs3)SC2=S)cc1,98.2%
20,O=C(O)c1ccc(-n2cc(CNc3ccc(Cl)cc3)c(-c3ccc(F)cc3)n2)cc1,99.1%
